Measured values taken from PubChem BioAssay (NCI).
Compounds without any hit were thinned out: in the full panel of roughly 83,000, 20% have a hit.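 Activity criterion: percent growth below 10, measured after cells in 96-well plates were exposed to a single compound concentration for 48 hours.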 Unmarked numbers belong to inactive results. Activity calls are given as the source filed them.

Legend:
Experiment in all cases: NCI-60 one-dose screen, 48 h (100 = growth as untreated, 0 = no growth, -100 = all killed)
Details in all cases: 10 µM
HCT-15 colon = test system: HCT-15 colon
HT29 colon = test system: HT29 colon
SNB-75 CNS = test system: SNB-75 CNS
SNB-19 CNS = test system: SNB-19 CNS
U251 CNS = test system: U251 CNS
PC-3 prostate = test system: PC-3 prostate
SK-MEL-5 melanoma = test system: SK-MEL-5 melanoma
UACC-62 melanoma = test system: UACC-62 melanoma
LOX IMVI melanoma = test system: LOX IMVI melanoma
SK-MEL-28 melanoma = test system: SK-MEL-28 melanoma
SK-MEL-2 melanoma = test system: SK-MEL-2 melanoma
EKVX NSCLC = test system: EKVX NSCLC
SN12C renal = test system: SN12C renal
UO-31 renal = test system: UO-31 renal
TK-10 renal = test system: TK-10 renal
ACHN renal = test system: ACHN renal
CAKI-1 renal = test system: CAKI-1 renal
A498 renal = test system: A498 renal
CCRF-CEM leukemia = test system: CCRF-CEM leukemia
MOLT-4 leukemia = test system: MOLT-4 leukemia

SMILES: Cc1cc(CCNC=O)c(C)c2c1sc1ccccc12
- growth (HCT-15 colon): 90.2%
- growth (HT29 colon): 97.1%
- growth (SNB-75 CNS): 81.9%
- growth (SNB-19 CNS): 85.1%
- growth (U251 CNS): 92%
- growth (PC-3 prostate): 84.7%
- growth (SK-MEL-5 melanoma): 78.8%
- growth (UACC-62 melanoma): 79.1%
- growth (LOX IMVI melanoma): 98.4%
- growth (SK-MEL-28 melanoma): 89.9%
- growth (SK-MEL-2 melanoma): 109%
- growth (EKVX NSCLC): 56.6%
- growth (SN12C renal): 79.7%
- growth (UO-31 renal): 91.2%
- growth (TK-10 renal): 94.4%
- growth (ACHN renal): 99.8%
- growth (CAKI-1 renal): 80.7%
- growth (A498 renal): 72.8%
- growth (CCRF-CEM leukemia): 84%
- growth (MOLT-4 leukemia): 94.5%

SMILES: CCOC(=O)Cn1c(=O)c2sc3ncccc3c2n2nnc(-c3ccccc3)c12
- growth (HCT-15 colon): 107%
- growth (HT29 colon): 107%
- growth (SNB-75 CNS): 77.2%
- growth (SNB-19 CNS): 101%
- growth (U251 CNS): 104%
- growth (PC-3 prostate): 94.8%
- growth (SK-MEL-5 melanoma): 104%
- growth (UACC-62 melanoma): 90.5%
- growth (LOX IMVI melanoma): 97.4%
- growth (SK-MEL-28 melanoma): 104%
- growth (SK-MEL-2 melanoma): 103%
- growth (EKVX NSCLC): 104%
- growth (SN12C renal): 97.4%
- growth (UO-31 renal): 60.2%
- growth (TK-10 renal): 132%
- growth (ACHN renal): 95.5%
- growth (CAKI-1 renal): 93.4%
- growth (A498 renal): 152%
- growth (MOLT-4 leukemia): 89.6%

SMILES: Cc1c(O)c(=O)ccn1C1CCC(CC2CCC(n3ccc(=O)c(O)c3C)CC2)CC1 (stereo not drawn)
- growth (HCT-15 colon): 18.9%
- growth (HT29 colon): 33.8%
- growth (SNB-75 CNS): 21.1%
- growth (SNB-19 CNS): 30.2%
- growth (U251 CNS): 30.2%
- growth (PC-3 prostate): 41.7%
- growth (SK-MEL-5 melanoma): 29.2%
- growth (UACC-62 melanoma): 14.6%
- growth (LOX IMVI melanoma): 25%
- growth (SK-MEL-28 melanoma): 49.4%
- growth (SK-MEL-2 melanoma): 66.8%
- growth (EKVX NSCLC): 10.2%
- growth (SN12C renal): 41.5%
- growth (UO-31 renal): 38.6%
- growth (TK-10 renal): 50.1%
- growth (ACHN renal): 35.7%
- growth (CAKI-1 renal): 25.2%
- growth (A498 renal): 50.9%
- growth (MOLT-4 leukemia): 25.7%

SMILES: CC(=O)N[C@H](C(=O)N[C@@H](CCCNC(=N)N)C(=O)N[C@@H](CCCCN)C(=O)N[C@@H](CCCNC(=N)N)C(=O)NC(C(=O)N[C@@H](CC(C)C)C(=O)N[C@@H](CCCNC(=N)N)C(=O)N[C@@]1(C)CCC/C=C\CCC[C@@](C)(C(=O)N[C@@H](CCCNC(=N)N)C(=O)N[C@@H](CCC(=O)O)C(=O)N[C@@H](CC(C)C)C(=O)N[C@H](C(=O)N[C@@H](CCC(=O)O)C(N)=O)C(C)C)NC(=O)[C@H](CCC(N)=O)NC(=O)[C@H](CC(C)C)NC(=O)[C@H](CC(C)C)NC1=O)[C@@H](C)O)C(C)C (stereo partly drawn)
- growth (HCT-15 colon): 16.2%
- growth (HT29 colon): 26.9%
- growth (SNB-75 CNS): -16.4% (active)
- growth (SNB-19 CNS): 31.7%
- growth (U251 CNS): -35.7% (active)
- growth (PC-3 prostate): -75.5% (active)
- growth (SK-MEL-5 melanoma): -83.9% (active)
- growth (UACC-62 melanoma): -68.1% (active)
- growth (LOX IMVI melanoma): 33.2%
- growth (SK-MEL-28 melanoma): -37.7% (active)
- growth (SK-MEL-2 melanoma): -6.77% (active)
- growth (EKVX NSCLC): 0.7% (active)
- growth (SN12C renal): -52% (active)
- growth (UO-31 renal): 78.5%
- growth (TK-10 renal): -37.3% (active)
- growth (ACHN renal): 41.2%
- growth (CAKI-1 renal): 32.3%
- growth (A498 renal): 26.9%
- growth (MOLT-4 leukemia): 32.7%

SMILES: O=C(CCCSc1nc(-c2ccc(Cl)cc2)cc(-c2ccc(Cl)cc2)n1)NO
- growth (HCT-15 colon): 17.6%
- growth (HT29 colon): 23.2%
- growth (SNB-75 CNS): 13.7%
- growth (SNB-19 CNS): 17.7%
- growth (U251 CNS): 17.2%
- growth (PC-3 prostate): 21%
- growth (SK-MEL-5 melanoma): -31.7% (active)
- growth (UACC-62 melanoma): -10.7% (active)
- growth (LOX IMVI melanoma): -2.15% (active)
- growth (SK-MEL-28 melanoma): 25%
- growth (SK-MEL-2 melanoma): 20.8%
- growth (EKVX NSCLC): -19.7% (active)
- growth (SN12C renal): 4.81% (active)
- growth (UO-31 renal): -34.9% (active)
- growth (TK-10 renal): 24.3%
- growth (ACHN renal): 2.26% (active)
- growth (CAKI-1 renal): 2.08% (active)
- growth (A498 renal): -3% (active)
- growth (MOLT-4 leukemia): 4.91% (active)

SMILES: COc1ccc(C(c2ccc(OCCN(C)C)cc2)c2cc3ccccc3c3ccccc23)cc1 (stereo not drawn)
- growth (HCT-15 colon): -30.9% (active)
- growth (HT29 colon): -7.37% (active)
- growth (SNB-75 CNS): 86.8%
- growth (SNB-19 CNS): 65%
- growth (U251 CNS): 16.6%
- growth (PC-3 prostate): 60.7%
- growth (SK-MEL-5 melanoma): 58.6%
- growth (UACC-62 melanoma): -47.8% (active)
- growth (LOX IMVI melanoma): -81% (active)
- growth (SK-MEL-28 melanoma): -77.8% (active)
- growth (SK-MEL-2 melanoma): 86.4%
- growth (EKVX NSCLC): 56.6%
- growth (SN12C renal): 64.4%
- growth (UO-31 renal): 72.2%
- growth (TK-10 renal): 88%
- growth (ACHN renal): 21.6%
- growth (CAKI-1 renal): 76.5%
- growth (A498 renal): 101%
- growth (MOLT-4 leukemia): 5.83% (active)

SMILES: CNC(=O)c1cn2c3c(c(N4CCN(C)CC4)c(F)cc3c1=O)OC[C@@H]2C
- growth (HCT-15 colon): 102%
- growth (HT29 colon): 96.2%
- growth (SNB-75 CNS): 84.1%
- growth (SNB-19 CNS): 106%
- growth (U251 CNS): 99.5%
- growth (PC-3 prostate): 96.2%
- growth (SK-MEL-5 melanoma): 101%
- growth (UACC-62 melanoma): 103%
- growth (LOX IMVI melanoma): 94.8%
- growth (SK-MEL-28 melanoma): 108%
- growth (SK-MEL-2 melanoma): 95.4%
- growth (EKVX NSCLC): 93.5%
- growth (SN12C renal): 104%
- growth (UO-31 renal): 92.3%
- growth (TK-10 renal): 90.6%
- growth (ACHN renal): 111%
- growth (CAKI-1 renal): 94.7%
- growth (A498 renal): 92.8%
- growth (MOLT-4 leukemia): 101%

SMILES: Cc1[nH]c2ccccc2c1/C=N/Nc1ncnc2sc3c(c12)CCN(CC(=O)OC(C)(C)C)C3
- growth (HCT-15 colon): 30.1%
- growth (HT29 colon): 41.8%
- growth (SNB-75 CNS): 63.4%
- growth (SNB-19 CNS): 93.3%
- growth (U251 CNS): 78.2%
- growth (PC-3 prostate): 69.2%
- growth (SK-MEL-5 melanoma): 60.8%
- growth (UACC-62 melanoma): 81.9%
- growth (LOX IMVI melanoma): 83.6%
- growth (SK-MEL-28 melanoma): 80.7%
- growth (SK-MEL-2 melanoma): 92.6%
- growth (EKVX NSCLC): 134%
- growth (SN12C renal): 85.3%
- growth (UO-31 renal): 65.5%
- growth (TK-10 renal): 101%
- growth (ACHN renal): 54.2%
- growth (CAKI-1 renal): 47.2%
- growth (A498 renal): 51.8%
- growth (MOLT-4 leukemia): 46.5%
